Measured values: the supplement of paper PMC10849652
The full data set covers some 7,900 targets. This sample favours those with a hit. About 0.6% of all pairs of compound and target were hits.

Experiments:
Assay in all cases: log2 fold change, soluble protein after heating vs DMSO (PISA); higher = thermal stabilisation; K562 cells, 10 uM, 30 min; active = over 0.2 and 3.5 SD of the protein, either way, in both replicates (recomputed)
[1] = compound: COC1=CC=C(C=C1)CN2C=CC3=C2C=C(C=C3)C(=O)NO
Procedure, shortened: (§1)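 K562 cells at 2×10^6 cells/mL were treated with 10 μM compound for 30 min. Aliquots were heated for 3 min across 48°C-58°C, pooled, and extracted in PBS with 0.5% NP-40 at 4°C; soluble protein was the supernatant after 21,000xg for 90 min. Soluble protein was quantified by TMTpro 16plex LC-MS/MS with channel sums equalised, and reported as log2 fold change in thermal stability against DMSO controls, with values from duplicates.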

filanesib = compound: CON(C)C(=O)N1N=C(c2cc(F)ccc2F)S[C@@]1(CCCN)c1ccccc1 [filanesib]
Procedure, shortened: as §1

zotarolimus = compound: CO[C@H]1C[C@@H]2CC[C@@H](C)[C@@](O)(O2)C(=O)C(=O)N2CCCC[C@H]2C(=O)O[C@H]([C@H](C)C[C@@H]2CC[C@H](n3cnnn3)[C@H](OC)C2)CC(=O)[C@H](C)/C=C(\C)[C@@H](O)[C@@H](OC)C(=O)[C@H](C)C[C@H](C)/C=C/C=C/C=C/1C [zotarolimus]
Procedure, shortened: as §1

idasanutlin = compound: COc1cc(C(=O)O)ccc1NC(=O)[C@@H]1N[C@@H](CC(C)(C)C)[C@](C#N)(c2ccc(Cl)cc2F)[C@H]1c1cccc(Cl)c1F [idasanutlin]
Procedure, shortened: as §1

alisertib = compound: COc1cc(Nc2ncc3c(n2)-c2ccc(Cl)cc2C(c2c(F)cccc2OC)=NC3)ccc1C(=O)O [alisertib]
Procedure, shortened: as §1

[2] = compound: COc1cc2nc(-c3cc(F)ccc3O)nc(N[C@@H]3CNC[C@H]3C(C)(C)O)c2cc1OC
Procedure, shortened: as §1

gefitinib = compound: COc1cc2ncnc(Nc3ccc(F)c(Cl)c3)c2cc1OCCCN1CCOCC1 [gefitinib]
Procedure, shortened: as §1

[3] = compound: COc1cccc2cc(-c3nc([C@H]4CC[C@H](C(=O)O)CC4)n4ncnc(N)c34)[nH]c12
Procedure, shortened: as §1

lapatinib = compound: CS(=O)(=O)CCNCc1ccc(-c2ccc3ncnc(Nc4ccc(OCc5cccc(F)c5)c(Cl)c4)c3c2)o1 [lapatinib]
Procedure, shortened: as §1

pictilisib = compound: CS(=O)(=O)N1CCN(Cc2cc3nc(-c4cccc5[nH]ncc45)nc(N4CCOCC4)c3s2)CC1 [pictilisib]
Procedure, shortened: as §1

Measured: log2 fold change

CDAN1 (UniProt Q8IWY9)
inactive: [1] -0.032 | filanesib -0.017 | zotarolimus 0.008 | idasanutlin -0.088 | alisertib -0.041 | [2] -0.044 | gefitinib -0.034 | [3] 0.185 | lapatinib 0.005 | pictilisib 0.011

CPSF3 (UniProt Q9UKF6)
Sequence of UniProt Q9UKF6 (Q9UKF6 whole entry, looked up): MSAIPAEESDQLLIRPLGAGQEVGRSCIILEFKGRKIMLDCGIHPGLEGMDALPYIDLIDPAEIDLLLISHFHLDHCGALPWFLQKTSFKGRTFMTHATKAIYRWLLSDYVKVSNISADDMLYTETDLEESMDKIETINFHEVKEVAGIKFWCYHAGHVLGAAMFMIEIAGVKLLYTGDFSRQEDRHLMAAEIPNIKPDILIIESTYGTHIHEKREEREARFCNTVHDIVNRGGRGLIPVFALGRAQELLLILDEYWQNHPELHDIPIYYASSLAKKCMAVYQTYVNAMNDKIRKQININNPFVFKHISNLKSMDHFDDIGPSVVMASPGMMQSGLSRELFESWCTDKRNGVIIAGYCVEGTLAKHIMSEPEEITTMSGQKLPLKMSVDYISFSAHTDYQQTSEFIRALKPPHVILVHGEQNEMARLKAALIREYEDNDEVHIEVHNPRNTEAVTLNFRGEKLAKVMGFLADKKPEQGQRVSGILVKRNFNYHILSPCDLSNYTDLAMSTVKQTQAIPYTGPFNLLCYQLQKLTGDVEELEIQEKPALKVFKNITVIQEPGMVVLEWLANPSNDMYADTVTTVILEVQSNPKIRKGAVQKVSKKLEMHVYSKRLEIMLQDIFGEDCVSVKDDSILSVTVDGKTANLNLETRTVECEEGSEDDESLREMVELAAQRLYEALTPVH
inactive: [1] -0.063 | filanesib 0.033 | zotarolimus 0.011 | idasanutlin -0.007 | alisertib -0.067 | [2] -0.021 | gefitinib 0 | [3] -0.012 | lapatinib 0.009 | pictilisib -0.025

CCDC59 (UniProt Q9P031)
inactive: [1] 0.024 | filanesib 0.301 | zotarolimus -0.008 | idasanutlin 0.225 | alisertib -0.124 | [2] -0.013 | gefitinib -0.066 | [3] -0.054 | lapatinib -0.034 | pictilisib -0.234

CNDP2 (UniProt Q96KP4)
Sequence of UniProt Q96KP4 (Q96KP4 whole entry, looked up): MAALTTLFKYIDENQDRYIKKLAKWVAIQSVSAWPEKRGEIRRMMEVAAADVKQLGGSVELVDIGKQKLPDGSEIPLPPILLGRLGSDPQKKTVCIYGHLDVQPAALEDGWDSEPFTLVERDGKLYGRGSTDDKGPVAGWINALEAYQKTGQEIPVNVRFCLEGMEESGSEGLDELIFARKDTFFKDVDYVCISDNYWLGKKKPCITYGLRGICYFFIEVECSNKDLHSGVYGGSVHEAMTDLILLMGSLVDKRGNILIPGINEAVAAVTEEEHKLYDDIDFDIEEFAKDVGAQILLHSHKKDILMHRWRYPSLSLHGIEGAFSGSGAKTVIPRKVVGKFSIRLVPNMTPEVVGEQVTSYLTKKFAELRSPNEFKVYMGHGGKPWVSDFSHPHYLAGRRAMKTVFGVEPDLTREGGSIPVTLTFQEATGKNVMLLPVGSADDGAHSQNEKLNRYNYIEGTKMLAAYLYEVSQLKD
inactive: [1] -0.171 | filanesib -0.145 | zotarolimus 0.041 | idasanutlin -0.024 | alisertib -0.049 | [2] -0.001 | gefitinib -0.008 | [3] 0.027 | lapatinib 0.017 | pictilisib 0.021

CDC26 (UniProt Q8NHZ8)
inactive: [1] -0.031 | filanesib 0.085 | zotarolimus -0.011 | idasanutlin -0.053 | alisertib -0.023 | [2] 0 | gefitinib 0.003 | [3] -0.017 | lapatinib -0.023 | pictilisib -0.125

CNN2 (UniProt Q99439)
inactive: [1] -0.008 | filanesib -0.058 | zotarolimus -0.002 | idasanutlin -0.029 | alisertib -0.007 | [2] 0.021 | gefitinib 0.012 | [3] -0.065 | lapatinib -0.041 | pictilisib -0.054

COX5A (UniProt P20674)
inactive: [1] -0.1 | filanesib 0.015 | zotarolimus 0.054 | idasanutlin -0.012 | alisertib -0.13 | [2] -0.092 | gefitinib 0.067 | [3] 0.084 | lapatinib -0.108 | pictilisib 0.108

CHST11 (UniProt Q9NPF2)
inactive: [1] 0.153 | filanesib 0.016 | zotarolimus 0.061 | idasanutlin -0.016 | alisertib -0.248 | [2] -0.19 | gefitinib -0.013 | [3] 0.012 | lapatinib 0.297 | pictilisib -0.025

CHD4 isoform 2 (UniProt Q14839)
Sequence of UniProt Q14839 (Q14839 whole entry, looked up): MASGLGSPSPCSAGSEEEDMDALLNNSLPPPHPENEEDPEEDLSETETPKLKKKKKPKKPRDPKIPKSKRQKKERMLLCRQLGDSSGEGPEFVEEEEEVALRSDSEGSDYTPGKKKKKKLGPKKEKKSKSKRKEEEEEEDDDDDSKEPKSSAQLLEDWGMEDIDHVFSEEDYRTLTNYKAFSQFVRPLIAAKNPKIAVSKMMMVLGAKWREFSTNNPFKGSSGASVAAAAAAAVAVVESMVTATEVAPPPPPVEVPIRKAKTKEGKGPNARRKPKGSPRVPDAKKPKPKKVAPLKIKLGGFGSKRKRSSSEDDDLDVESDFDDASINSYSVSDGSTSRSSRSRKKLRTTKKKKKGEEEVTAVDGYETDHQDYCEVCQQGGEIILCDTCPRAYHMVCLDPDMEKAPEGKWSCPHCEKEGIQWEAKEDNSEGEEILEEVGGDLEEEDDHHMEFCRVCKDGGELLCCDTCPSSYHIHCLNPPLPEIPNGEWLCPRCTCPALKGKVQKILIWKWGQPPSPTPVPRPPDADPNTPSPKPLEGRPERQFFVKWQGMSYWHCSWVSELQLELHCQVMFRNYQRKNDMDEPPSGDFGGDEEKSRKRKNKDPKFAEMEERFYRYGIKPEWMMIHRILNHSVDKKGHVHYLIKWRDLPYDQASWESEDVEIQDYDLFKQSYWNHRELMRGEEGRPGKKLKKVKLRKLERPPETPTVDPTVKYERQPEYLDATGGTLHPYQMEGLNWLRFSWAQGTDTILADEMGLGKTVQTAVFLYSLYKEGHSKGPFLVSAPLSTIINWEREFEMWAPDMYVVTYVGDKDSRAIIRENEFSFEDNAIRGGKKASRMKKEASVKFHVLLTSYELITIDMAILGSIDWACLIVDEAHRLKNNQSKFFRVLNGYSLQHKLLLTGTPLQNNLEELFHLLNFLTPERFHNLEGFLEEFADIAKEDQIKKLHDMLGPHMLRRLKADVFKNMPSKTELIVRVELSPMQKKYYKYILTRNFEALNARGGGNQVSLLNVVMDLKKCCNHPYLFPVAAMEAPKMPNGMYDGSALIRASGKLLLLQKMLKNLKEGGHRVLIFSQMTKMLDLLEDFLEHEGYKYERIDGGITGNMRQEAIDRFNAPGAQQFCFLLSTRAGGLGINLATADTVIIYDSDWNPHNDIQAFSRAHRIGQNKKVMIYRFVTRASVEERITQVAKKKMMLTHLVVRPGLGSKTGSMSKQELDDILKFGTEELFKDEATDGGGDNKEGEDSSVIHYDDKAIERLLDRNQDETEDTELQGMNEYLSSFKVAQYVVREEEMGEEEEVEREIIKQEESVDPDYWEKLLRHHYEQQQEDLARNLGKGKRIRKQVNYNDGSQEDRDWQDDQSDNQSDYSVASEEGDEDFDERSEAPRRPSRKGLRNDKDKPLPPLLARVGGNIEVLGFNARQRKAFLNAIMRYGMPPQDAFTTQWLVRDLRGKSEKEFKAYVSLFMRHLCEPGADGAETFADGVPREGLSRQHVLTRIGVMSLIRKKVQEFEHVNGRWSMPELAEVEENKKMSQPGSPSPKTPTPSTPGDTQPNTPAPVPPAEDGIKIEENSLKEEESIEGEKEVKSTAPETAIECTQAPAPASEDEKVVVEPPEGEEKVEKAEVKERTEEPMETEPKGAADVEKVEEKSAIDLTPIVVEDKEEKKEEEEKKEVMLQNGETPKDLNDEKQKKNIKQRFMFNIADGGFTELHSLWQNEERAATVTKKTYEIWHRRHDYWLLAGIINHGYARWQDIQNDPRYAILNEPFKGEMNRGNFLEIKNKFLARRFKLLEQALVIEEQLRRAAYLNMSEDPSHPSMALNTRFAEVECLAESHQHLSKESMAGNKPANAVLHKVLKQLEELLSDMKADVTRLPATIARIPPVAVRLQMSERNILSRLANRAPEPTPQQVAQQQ
inactive: [1] 0.04 | filanesib 0.079 | zotarolimus 0.019 | idasanutlin 0.045 | alisertib 0 | [2] -0.099 | gefitinib 0.055 | [3] -0.097 | lapatinib 0.013 | pictilisib -0.028

CBX5 (UniProt P45973)
inactive: [1] 0.119 | filanesib -0.046 | zotarolimus 0.029 | idasanutlin -0.014 | alisertib -0.062 | [2] 0.003 | gefitinib 0.024 | [3] 0.022 | lapatinib 0.019 | pictilisib 0.106

CKS1B (UniProt P61024)
inactive: [1] -0.045 | filanesib 0.047 | zotarolimus 0.013 | idasanutlin -0.011 | alisertib -0.012 | [2] -0.048 | gefitinib -0.008 | [3] 0.031 | lapatinib 0.004 | pictilisib -0.007

COPS8 (UniProt Q99627)
inactive: [1] 0.006 | filanesib 0.023 | zotarolimus 0.045 | idasanutlin -0.017 | alisertib 0.042 | [2] -0.078 | gefitinib -0.028 | [3] 0.117 | lapatinib -0.01 | pictilisib -0.014

CELF2 isoform 3 (UniProt O95319)
Sequence of UniProt O95319 (O95319 whole entry, looked up): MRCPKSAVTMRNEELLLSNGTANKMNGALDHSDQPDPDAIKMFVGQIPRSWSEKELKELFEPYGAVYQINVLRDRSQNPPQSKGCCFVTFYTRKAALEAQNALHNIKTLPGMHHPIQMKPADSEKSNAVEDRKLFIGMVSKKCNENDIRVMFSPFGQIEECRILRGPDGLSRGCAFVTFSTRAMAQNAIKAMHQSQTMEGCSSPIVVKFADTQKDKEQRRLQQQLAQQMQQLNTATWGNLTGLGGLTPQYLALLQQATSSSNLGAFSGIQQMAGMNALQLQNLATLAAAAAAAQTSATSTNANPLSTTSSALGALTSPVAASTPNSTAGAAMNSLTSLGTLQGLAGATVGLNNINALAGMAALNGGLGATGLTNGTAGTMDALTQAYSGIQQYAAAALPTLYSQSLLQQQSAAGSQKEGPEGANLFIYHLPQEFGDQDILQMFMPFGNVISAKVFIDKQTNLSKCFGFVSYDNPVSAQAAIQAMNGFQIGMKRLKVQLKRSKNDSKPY
inactive: [1] 0.115 | filanesib 0.052 | zotarolimus -0.035 | idasanutlin -0.044 | alisertib -0.122 | [2] 0.1 | gefitinib -0.027 | [3] -0.006 | lapatinib 0.032 | pictilisib 0.051

CSNK2A2 (UniProt P19784)
Sequence of UniProt P19784 (P19784 whole entry, looked up): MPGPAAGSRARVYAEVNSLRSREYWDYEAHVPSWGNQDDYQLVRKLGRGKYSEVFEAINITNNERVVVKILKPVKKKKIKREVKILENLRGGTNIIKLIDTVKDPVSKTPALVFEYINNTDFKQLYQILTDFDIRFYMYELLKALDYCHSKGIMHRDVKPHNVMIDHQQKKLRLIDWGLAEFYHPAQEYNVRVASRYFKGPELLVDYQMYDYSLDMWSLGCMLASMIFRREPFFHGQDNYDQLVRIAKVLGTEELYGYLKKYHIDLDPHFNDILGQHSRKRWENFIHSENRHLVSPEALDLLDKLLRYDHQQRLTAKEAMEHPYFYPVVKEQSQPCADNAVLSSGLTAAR
inactive: [1] -0.042 | filanesib -0.019 | zotarolimus -0.003 | idasanutlin -0.094 | alisertib 0.001 | [2] -0.177 | gefitinib -0.031 | [3] 0.033 | lapatinib 0.02 | pictilisib 0.128

COX7B (UniProt P24311)
inactive: [1] 0.112 | filanesib 0.028 | zotarolimus -0.003 | idasanutlin -0.012 | alisertib 0.038 | [2] -0.018 | gefitinib 0.023 | [3] 0.094 | lapatinib -0.009 | pictilisib -0.039

CRKL (UniProt P46109)
inactive: [1] 0.006 | filanesib 0.002 | zotarolimus 0.007 | idasanutlin 0.022 | alisertib -0.036 | [2] 0.021 | gefitinib 0 | [3] 0.102 | lapatinib -0.012 | pictilisib 0.057

CDKN1B (UniProt P46527)
inactive: [1] 0.085 | filanesib -0.02 | zotarolimus -0.007 | idasanutlin -0.033 | alisertib 0.068 | [2] 0.104 | gefitinib 0.124 | [3] -0.076 | lapatinib -0.03 | pictilisib -0.02

CDK1 (UniProt P06493)
inactive: [1] 0.04 | filanesib 0.024 | zotarolimus 0.007 | idasanutlin 0.02 | alisertib -0.083 | [2] -0.036 | gefitinib 0.009 | [3] 0.017 | lapatinib 0.008 | pictilisib -0.002

CD63 (UniProt P08962)
inactive: [1] -0.053 | zotarolimus -0.01 | idasanutlin -0.051 | alisertib -0.069 | [2] -0.031 | gefitinib -0.076 | [3] 0.096 | lapatinib -0.002 | pictilisib 0.032
active: filanesib -0.336

CDC42EP1 (UniProt Q00587)
inactive: [1] -0.139 | filanesib -0.07 | zotarolimus 0.014 | idasanutlin 0 | alisertib 0 | gefitinib 0.087 | [3] -0.057 | lapatinib -0.015 | pictilisib -0.143
active: [2] -0.492

CNTN4 (UniProt Q8IWV2)
inactive: [1] 0.1 | filanesib 0 | zotarolimus 0.017 | idasanutlin -0.148 | alisertib -0.399 | [2] 0.341 | gefitinib -0.039 | [3] -0.169 | lapatinib -0.047 | pictilisib 0.222

CHD3 isoform 3 (UniProt Q12873)
inactive: [1] -0.137 | filanesib 0.082 | zotarolimus 0.174 | idasanutlin 0.097 | alisertib -0.001 | [2] -0.207 | gefitinib 0 | [3] -0.051 | lapatinib -0.016 | pictilisib -0.024

CDKN2AIP (UniProt Q9NXV6)
Sequence of UniProt Q9NXV6 (Q9NXV6 whole entry, looked up): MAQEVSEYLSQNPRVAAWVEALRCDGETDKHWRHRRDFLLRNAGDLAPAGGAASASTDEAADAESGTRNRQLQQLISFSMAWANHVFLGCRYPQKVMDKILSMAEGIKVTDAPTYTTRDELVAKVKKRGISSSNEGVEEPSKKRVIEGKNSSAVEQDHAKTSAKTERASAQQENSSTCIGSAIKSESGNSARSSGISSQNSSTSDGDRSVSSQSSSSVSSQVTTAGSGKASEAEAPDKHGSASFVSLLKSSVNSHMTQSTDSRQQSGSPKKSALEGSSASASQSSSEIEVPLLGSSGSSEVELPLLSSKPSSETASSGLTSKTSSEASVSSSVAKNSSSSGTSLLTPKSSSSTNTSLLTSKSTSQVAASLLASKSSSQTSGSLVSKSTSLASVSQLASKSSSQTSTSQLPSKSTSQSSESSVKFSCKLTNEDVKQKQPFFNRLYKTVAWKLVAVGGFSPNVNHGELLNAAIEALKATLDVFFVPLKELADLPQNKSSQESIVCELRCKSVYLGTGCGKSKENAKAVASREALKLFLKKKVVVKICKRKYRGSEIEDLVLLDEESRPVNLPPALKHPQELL
inactive: [1] 0.059 | filanesib 0.024 | zotarolimus -0.029 | idasanutlin -0.033 | alisertib -0.091 | [2] -0.007 | gefitinib 0.038 | [3] 0.054 | lapatinib 0.042 | pictilisib -0.025

CHP1 (UniProt Q99653)
inactive: [1] 0.039 | filanesib -0.044 | zotarolimus 0.058 | idasanutlin -0.084 | alisertib -0.144 | [2] 0.129 | gefitinib 0.026 | [3] -0.02 | lapatinib -0.054 | pictilisib 0.053

COPS4 (UniProt Q9BT78)
active: [1] 0.219
inactive: filanesib -0.067 | zotarolimus 0.032 | idasanutlin -0.039 | alisertib -0.054 | [2] -0.035 | gefitinib -0.007 | [3] 0.019 | lapatinib 0.025 | pictilisib -0.011

CDK13 (UniProt Q14004)
inactive: [1] -0.323 | filanesib 0.169 | zotarolimus 0.029 | idasanutlin 0.215 | alisertib -0.141 | [2] -0.197 | gefitinib 0.001 | [3] 0.037 | lapatinib 0.054 | pictilisib -0.048

CCDC9 (UniProt Q9Y3X0)
Sequence of UniProt Q9Y3X0 (Q9Y3X0 whole entry, looked up): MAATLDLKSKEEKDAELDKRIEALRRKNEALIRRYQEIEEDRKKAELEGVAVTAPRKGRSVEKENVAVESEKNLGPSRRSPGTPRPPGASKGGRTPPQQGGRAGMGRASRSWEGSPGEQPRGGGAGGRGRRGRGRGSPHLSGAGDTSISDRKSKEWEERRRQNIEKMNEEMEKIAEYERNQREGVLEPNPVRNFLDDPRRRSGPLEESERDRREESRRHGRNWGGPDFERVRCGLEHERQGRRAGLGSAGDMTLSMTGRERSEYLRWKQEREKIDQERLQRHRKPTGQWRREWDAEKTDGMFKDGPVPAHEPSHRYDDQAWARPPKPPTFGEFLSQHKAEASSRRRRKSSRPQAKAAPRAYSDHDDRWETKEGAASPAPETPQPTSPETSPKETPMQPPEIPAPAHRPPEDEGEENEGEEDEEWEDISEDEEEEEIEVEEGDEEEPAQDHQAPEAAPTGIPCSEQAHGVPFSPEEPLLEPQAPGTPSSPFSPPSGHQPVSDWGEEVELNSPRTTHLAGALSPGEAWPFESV
inactive: [1] 0.057 | filanesib 0.021 | zotarolimus -0.11 | idasanutlin 0.018 | alisertib -0.035 | [2] 0.02 | gefitinib -0.078 | [3] -0.021 | lapatinib 0.003 | pictilisib -0.015

CSNK2A1 (UniProt P68400)
inactive: [1] -0.025 | filanesib 0.03 | zotarolimus -0.015 | idasanutlin -0.009 | alisertib -0.073 | [2] -0.167 | gefitinib -0.023 | [3] 0.066 | lapatinib 0.032 | pictilisib 0.102

CAMKK2 (UniProt Q96RR4)
inactive: [1] -0.063 | filanesib 0.085 | zotarolimus -0.077 | idasanutlin -0.091 | alisertib -0.377 | [2] 0.12 | gefitinib 0.019 | [3] 0.015 | lapatinib 0.025 | pictilisib 0.035
